Results as given in PubChem BioAssay (Tox21).
Values joined by “and” are separate entries in the source; they are usually repeats but may differ in a detail not shown here. Equal values may be shown once. Records with an inconclusive call do not appear. Active and inactive are the calls of the source. Unless noted, calls follow the shape of the dose curve; as a rule, active = well fitted curve in the direction sought with a large enough effect in the repeat runs; inconclusive = weak or mixed curves; inactive = no such curve, though single readings can be large; an effect the other way counts as inactive or inconclusive.

Tests used:
[1] = qHTS assay to identify small molecule antagonists of the glucocorticoid receptor (GR) signaling pathway - cell viability counter screen (AID 720693); also: nearly all actives have a fitted effect of over 55% in size; also: potency is read from the fitted curve at half-maximal effect
[2] = qHTS assay for identifying genotoxic compounds that show differential cytotoxicity against isogenic chicken DT40 cell lines with known DNA damage response pathways - wild type cell line (AID 743012); also: nearly all actives have a fitted effect of over 60% in size; also: potency is read from the fitted curve at half-maximal effect
Outline: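 Viability by ATP luminescence (CellTiter-Glo, 30 min RT) after 40 h compound treatment at 37 C/5% CO2, using 300 parental DNA repair-proficient DT40 cells per well.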

[3] = qHTS assay for identifying genotoxic compounds that show differential cytotoxicity against isogenic chicken DT40 cell lines with known DNA damage response pathways - Rev3 mutant cell line (AID 743014); also: nearly all actives have a fitted effect of over 55% in size; also: potency is read from the fitted curve at half-maximal effect
[4] = qHTS assay for identifying genotoxic compounds that show differential cytotoxicity against isogenic chicken DT40 cell lines with known DNA damage response pathways - Rad54/Ku70 mutant cell line (AID 743015); also: nearly all actives have a fitted effect of over 60% in size; also: potency is read from the fitted curve at half-maximal effect
[5] = qHTS assay to identify small molecule antagonists of the androgen receptor (AR) signaling pathway - cell viability counter screen (AID 743033; also: nearly all actives have a fitted effect of over 45% in size; also: potency is read from the fitted curve at half-maximal effect)
[6] = target: Androgen receptor (Homo sapiens) (UniProt P10275); assay: qHTS assay to identify small molecule agonists of the androgen receptor (AR) signaling pathway using the MDA cell line (AID 743040; also: nearly all actives have a fitted effect of over 20% in size)
Outline: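 Cell-based luciferase reporter: MDA-kb2, MMTV promoter (AR + GR response elements). 16 h compound exposure at 37C; ONE-Glo, 30 min RT, luminescence.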

[7] = qHTS assay to identify small molecule antagonists of the androgen receptor (AR) signaling pathway using the MDA cell line - cell viability counter screen (AID 743041; also: nearly all actives have a fitted effect of over 45% in size; also: potency is read from the fitted curve at half-maximal effect)
Outline: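 In this qHTS counter assay, fluorescence intensity after CellTiter-Fluor addition indicated viability of MDA-kb2 AR-luc cells given compounds and R1881 for 16 h at 37C.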

[8] = target: Androgen receptor (Homo sapiens) (UniProt P10275); assay: qHTS assay to identify small molecule antagonists of the androgen receptor (AR) signaling pathway using the MDA cell line (AID 743042; also: nearly all actives have a fitted effect of over 55% in size; also: potency is read from the fitted curve at half-maximal effect)
Outline: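 MDA-kb2 cells (human breast carcinoma, stably carrying an MMTV-luciferase reporter responsive to AR and GR) were plated at 3,000 cells/well and preincubated 5 hr at 37C, then given compound plus R1881 agonist for 16 h. ONE-Glo luminescence was read.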

[9] = target: Androgen receptor (Homo sapiens) (UniProt P10275); assay: qHTS assay to identify small molecule antagonists of the androgen receptor (AR) signaling pathway (AID 743035; active = well fitted inhibition curve with a large enough effect in the signal ratio in the repeat runs, not every such curve was filed as active; the % refers to the signal ratio; also: potency is read from the fitted curve at half-maximal effect)
Outline: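 Antagonist mode: AR-bla HEK293 cells co-treated with test compounds and agonist R1881 for 16 h at 37C, 5% CO2. Beta-lactamase activity read as FRET fluorescence after 2 h room-temperature substrate loading.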

[10] = target: Androgen receptor (Homo sapiens) (UniProt P10275); assay: qHTS assay to identify small molecule agonists of the androgen receptor (AR) signaling pathway (AID 743036; active = well fitted activation curve with a large enough effect in the signal ratio in the repeat runs, with a control signal flat, not every such curve was filed as active; the % refers to the signal ratio)
Outline: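 Beta-lactamase under UAS control, stably integrated in HEK293 GripTite cells, reports receptor activation. After 16 h compound treatment, cells received FRET substrate for 2 h at room temperature before fluorescence reading.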
% is scaled to controls: 0 for no effect and ±100 for the full control effect.

Androgen receptor (Homo sapiens), sequence (P10275 whole entry, looked up): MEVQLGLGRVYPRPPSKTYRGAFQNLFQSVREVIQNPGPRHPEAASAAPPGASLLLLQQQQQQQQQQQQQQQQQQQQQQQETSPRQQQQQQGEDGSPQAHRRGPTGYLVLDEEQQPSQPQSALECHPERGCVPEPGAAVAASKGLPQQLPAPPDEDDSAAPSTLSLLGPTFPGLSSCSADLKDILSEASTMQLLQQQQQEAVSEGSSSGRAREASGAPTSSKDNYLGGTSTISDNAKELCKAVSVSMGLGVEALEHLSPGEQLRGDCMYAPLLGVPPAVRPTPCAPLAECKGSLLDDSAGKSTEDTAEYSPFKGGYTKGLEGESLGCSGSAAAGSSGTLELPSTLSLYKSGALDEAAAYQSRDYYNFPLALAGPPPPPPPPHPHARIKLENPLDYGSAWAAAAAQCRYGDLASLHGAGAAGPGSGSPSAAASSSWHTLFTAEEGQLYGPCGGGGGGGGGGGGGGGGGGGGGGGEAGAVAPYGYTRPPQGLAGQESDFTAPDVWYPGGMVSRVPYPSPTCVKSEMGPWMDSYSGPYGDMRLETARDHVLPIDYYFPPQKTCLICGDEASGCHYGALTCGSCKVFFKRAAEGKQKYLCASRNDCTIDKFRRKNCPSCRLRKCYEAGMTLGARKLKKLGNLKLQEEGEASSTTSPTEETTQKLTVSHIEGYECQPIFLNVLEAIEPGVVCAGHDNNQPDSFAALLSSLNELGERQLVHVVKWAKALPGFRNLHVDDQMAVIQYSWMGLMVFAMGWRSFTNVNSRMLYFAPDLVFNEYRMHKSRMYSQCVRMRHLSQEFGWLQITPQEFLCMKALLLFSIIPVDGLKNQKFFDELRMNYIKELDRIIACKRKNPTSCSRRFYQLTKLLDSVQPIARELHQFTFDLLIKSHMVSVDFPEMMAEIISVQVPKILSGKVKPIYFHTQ

O=c1[nH]c(Cl)c(Cl)cc1Cl
inactive: Potency [1] | Potency [2] | Potency [3] | Potency [4] | Potency [5] | outcome [6] | Potency [7] | Potency [8]

Oc1ccc(Cl)c(Cl)c1
inactive: Potency [1] | Potency [2] | Potency [3] | Potency [4] | Potency [5] | Potency [7]

CC(C)(C)c1ccc(OP(=O)(Oc2ccccc2)Oc2ccccc2)cc1
active: Potency [2] 61.5 µM | Potency [3] 27.5 µM | Potency [4] 19.4 µM
inactive: Potency [1]

O.O.O.O.O.O.O.O=S(=O)([O-])[O-].[Co+2]
inactive: Potency [1] | Potency [2] | Potency [3] | Potency [4] | Potency [5] | Potency [7]

COc1cnc(OC)n2nc(NS(=O)(=O)c3c(OCC(F)F)cccc3C(F)(F)F)nc12
inactive: Potency [1] | Potency [2] | Potency [3] | Potency [4] | Potency [5] | Potency [7]

N#Cc1sc2c(=O)c3ccccc3c(=O)c=2sc1C#N
active: Potency [1] 0.49 µM | Potency [2] 1.37 µM | Potency [3] 0.433 µM | Potency [4] 0.77 µM | Potency [5] 13.8 µM | Potency [9] 9.77 µM | Potency [7] 1.37 µM | Potency [8] 306 nM
inactive: outcome [6]

CCOC(=O)Cc1ccccc1
inactive: Potency [1] | Potency [2] | Potency [3] | Potency [4] | Potency [5] | Potency [9] | outcome [10] | outcome [6] | Potency [7] | Potency [8]

CCn1cc[n+](C)c1 (tested in a mixture with another compound)
inactive: Potency [1] | Potency [2] | Potency [3] | Potency [4] | Potency [5] | Potency [7]

O=C(NC(=O)c1c(F)cccc1F)Nc1ccc(Oc2ccc(C(F)(F)F)cc2Cl)cc1F
inactive: Potency [1]
active: Potency [2] 4.33 µM | Potency [3] 21.7 µM | Potency [4] 3.86 µM

OCC(Br)CBr (stereo not drawn)
inactive: Potency [1] | Potency [2] | Potency [3] | Potency [4] | Potency [5]

CN1[C@@H]2CC[C@H]1CC(O)C2 (stereo partly drawn)
inactive: Potency [1] | Potency [2] | Potency [3] | Potency [4] | Potency [5] | Potency [7]

O=C1C(Cl)=C(Cl)C(=O)C(Cl)=C1Cl
inactive: outcome [6]
active: Potency [1] 38.9 µM | Potency [2] 13.6 µM and 9.69 µM | Potency [3] 8.6 µM and 6.86 µM | Potency [4] 17.2 µM and 8.63 µM | Potency [5] 17.3 µM and 21.9 µM | Potency [8] 34.2 µM and 30.6 µM

CCCCCON=O
inactive: Potency [1] | Potency [2] | Potency [3] | Potency [4] | Potency [5]

CCC[CH2][Sn]([CH2]CCC)([CH2]CCC)[O][Sn]([CH2]CCC)([CH2]CCC)[CH2]CCC
inactive: activity change [6] -9.89% [at 8.47 µM]
active: Potency [1] 1.35 µM | Potency [2] 0.336 µM | Potency [3] 0.3 µM | Potency [4] 0.267 µM | Potency [5] 0.603 µM | Potency [9] 0.427 µM | Potency [7] 1.5 µM | Potency [8] 844 nM

CC(C)NCC(O)c1ccccc1Cl (stereo not drawn)
inactive: Potency [1] | Potency [2] | Potency [3] | Potency [4] | Potency [5] | Potency [9] | outcome [10] | outcome [6] | Potency [7] | Potency [8]

CC(C)=CC1C(C(=O)OC(C#N)c2cccc(Oc3ccccc3)c2)C1(C)C (stereo not drawn)
inactive: Potency [1] | Potency [2] | Potency [3] | Potency [4] | Potency [5] | Potency [9] | outcome [10] | outcome [6] | Potency [7] | Potency [8]

COc1ccc(Cc2nccc3cc(OC)c(OC)cc23)cc1OC
active: Potency [2] 4.03 µM | Potency [3] 9.02 µM | Potency [4] 7.17 µM | Potency [8] 9020 nM
inactive: Potency [1] | Potency [5] | outcome [10] | outcome [6]

CN(C)c1ccc(N)cc1
inactive: Potency [1] | outcome [10] | Potency [8]
active: Potency [2] 29.9 µM | Potency [3] 21.2 µM | Potency [4] 26.6 µM | Potency [5] 42.6 µM | Potency [9] 24 µM | Potency [7] 59.6 µM

N#CC(C#N)=NNc1cccc(Cl)c1
inactive: outcome [6]
active: Potency [1] 6.92 µM | Potency [2] 2.73 µM | Potency [3] 2.73 µM | Potency [4] 2.43 µM | Potency [5] 2.45 µM | Potency [7] 4.86 µM | Potency [8] 1930 nM

ClC1=C(Cl)[C@]2(Cl)[C@@H]3[C@H]4C[C@H]([C@@H]5O[C@H]45)[C@@H]3[C@@]1(Cl)C2(Cl)Cl
active: Potency [2] 29.8 µM and 27.3 µM | Potency [3] 9.68 µM | Potency [4] 17.2 µM
inactive: Potency [1] | Potency [5] | Potency [7]

CCCCc1ccccc1
inactive: Potency [1] | Potency [2] | Potency [3] | Potency [4] | Potency [5] | Potency [7]

ClCBr
inactive: Potency [1] | Potency [2] | Potency [3] | Potency [4] | Potency [5] | Potency [7]

CCOP(=O)(Sc1ccccc1)Sc1ccccc1
active: Potency [2] 24.3 µM
inactive: Potency [1] | Potency [3] | Potency [4] | Potency [5] | Potency [7]

[Cl][Hg][c]1ccccc1
active: Potency [1] 0.309 µM | Potency [2] 0.122 µM | Potency [3] 0.172 µM | Potency [4] 0.0863 µM | Potency [5] 1.38 µM | Potency [7] 3.44 µM | Potency [8] 969 nM
inactive: outcome [6]
